In PubChem BioAssay AID720597 (Broad Institute, 2013):
Potency and affinity values are given separately. Calls of active or inactive are those of the source.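 Rule for the calls: active = fitted half-maximal dose no more than twice the top valid tested dose, for compounds that lower signal; inconclusive = fit invalid, or curve flat with activity between -70 and -30; inactive = potency past limit, curve flat within ±30, or signal increasing.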

target: NAD-dependent protein deacylase sirtuin-5, mitochondrial (Homo sapiens) (UniProt Q9NXA8); test: blockers of sirtuin-5 peptide desuccinylation – biochemical, fluorescence imaging, cherry-pick, set 6, dose response (AID 720597); details: Purified SirT5, succinyl-peptide-AMC/trypsin fluorescence; series mostly up to 15 µM; activity change, negative = inhibition: at the top concentration;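 note: lower AMC signal can also come from blocking the trypsin step; 0% = median of neutral control wells and -100% = median of positive control wells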
Sequence (Q9NXA8 whole entry, looked up): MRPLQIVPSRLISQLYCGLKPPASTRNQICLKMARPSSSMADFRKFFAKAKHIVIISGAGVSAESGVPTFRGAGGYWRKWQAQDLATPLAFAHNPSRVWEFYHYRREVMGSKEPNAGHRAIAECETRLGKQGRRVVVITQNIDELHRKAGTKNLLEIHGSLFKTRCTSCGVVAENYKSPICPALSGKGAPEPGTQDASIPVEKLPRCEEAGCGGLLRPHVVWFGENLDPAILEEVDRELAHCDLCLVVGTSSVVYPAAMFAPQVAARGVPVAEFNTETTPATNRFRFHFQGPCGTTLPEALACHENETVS

Activity change, negative = inhibition, inactive:
COc1ccc(S(=O)(=O)N2CCC3(CC2)CN(C(=O)c2cccnc2)[C@@H](CO)c2c3c3ccc(OC)cc3n2C)cc1 12.7%, C[C@@H]1CN([C@H](C)CO)S(=O)(=O)c2ccc(C#CC3CC3)cc2O[C@@H]1CN(C)Cc1ccccc1F -18.8%, O=S(=O)(c1ccc(F)cc1)N1CCCCN2[C@H](CO)[C@H](c3ccc(C#CC4CCCC4)cc3)[C@@H]2C1 -22.7%, CCCNC(=O)N1CC2(C1)[C@H](c1ccccc1)[C@H](CO)N2C(=O)C1CC1 -10.3%, COc1ccc(S(=O)(=O)Nc2ccc3c(c2)C(=O)N([C@@H](C)CO)C[C@H](C)[C@H](CN(C)Cc2ccc(Oc4ccccc4)cc2)O3)cc1 -1.06%, CC(C)CC#Cc1ccc2c(c1)O[C@@H](CN(C)Cc1ccccc1F)[C@H](C)CN([C@H](C)CO)S2(=O)=O -18.7%, CC(C)CC#Cc1ccc2c(c1)O[C@H](CN(C)S(=O)(=O)c1cccc(F)c1)[C@@H](C)CN([C@@H](C)CO)S2(=O)=O 23%, C[C@@H]1CN([C@H](C)CO)C(=O)c2cc(NS(=O)(=O)c3cccs3)ccc2O[C@@H](C)CCCCO[C@@H]1CN(C)Cc1ccc(C(F)(F)F)cc1 -13%, C[C@@H]1CN([C@@H](C)CO)C(=O)c2cccc(NC(=O)c3ccncc3)c2O[C@H]1CN(C)Cc1ccccc1 -10.4%, COc1ccc(S(=O)(=O)N(C)C[C@H]2Oc3cc(C#CC4CC4)ccc3S(=O)(=O)N([C@@H](C)CO)C[C@H]2C)cc1 5.85%, C[C@H]1CN([C@@H](C)CO)C(=O)c2c(c3ccccc3n2C)-c2ccccc2CO[C@@H]1CN(C)Cc1cccc2c1OCCCO2 -13.3%, COc1ccc(C#Cc2ccc([C@@H]3[C@H]4CN(C(=O)c5cccnc5)CC(=O)N4[C@H]3CO)cc2)cc1 4.01%, Cc1ccc(S(=O)(=O)N(C)C[C@H]2OCCCC[C@H](C)Oc3ccc(NS(=O)(=O)c4ccc(F)cc4)cc3C(=O)N([C@H](C)CO)C[C@@H]2C)cc1 -0.702%, COc1ccc(C#Cc2ccc([C@H]3[C@H](CO)N4C(=O)CN(C(=O)c5cccnc5)C[C@@H]34)cc2)cc1 -11.8%, C[C@@H]1CN([C@H](C)CO)C(=O)Cc2cc(NS(=O)(=O)c3ccc(F)cc3)ccc2O[C@@H]1CN(C)Cc1ccc(C(F)(F)F)cc1 -20.2%, Cc1ccc(-c2cnc3c(c2)C(=O)N([C@@H](C)CO)C[C@H](C)[C@@H](CN(C)C(=O)c2cccnc2)O3)cc1 23%, COc1ccccc1-c1ccc2n(c1=O)C[C@@H]1[C@@H](CO)[C@H](C(=O)N3CCCCC3)[C@H]2N1CC1CC1 20.6%, Cc1ccc(-c2ccc([C@@H]3[C@@H](CO)N4CCCCN(S(=O)(=O)c5cccc(C)c5)C[C@H]34)cc2)cc1 7.83%
